Assay results reported in PubChem BioAssay AID588342 (National Center for Advancing Translational Sciences (NCATS), 2011).
About 25,000 (6.9%) of roughly 360,000 compounds were called active. Inconclusive results (about 9%) are left out. The entries come from a sample that favours actives as a whole. Values without a mark were called inactive. Calls come from the whole dose curve; as a rule, active = well fitted inhibition curve with a large enough effect; inconclusive = small, poorly fitted or top-dose-only effect; inactive = flat fitted curve, though single readings scatter.

Each compound was assayed against Luciferin 4-monooxygenase (Photinus pyralis) (UniProt P08659) (assay: qHTS profiling assay for firefly luciferase inhibitor/activator using purifed enzyme and Km concentrations of substrates (counterscreen for miR-21 project)). Details: purified FLuc, luminescence inhibition; series mostly up to 57.5 µM; activity change, negative = inhibition: at the top concentration.
Luciferin 4-monooxygenase (Photinus pyralis), sequence (P08659 whole entry, looked up): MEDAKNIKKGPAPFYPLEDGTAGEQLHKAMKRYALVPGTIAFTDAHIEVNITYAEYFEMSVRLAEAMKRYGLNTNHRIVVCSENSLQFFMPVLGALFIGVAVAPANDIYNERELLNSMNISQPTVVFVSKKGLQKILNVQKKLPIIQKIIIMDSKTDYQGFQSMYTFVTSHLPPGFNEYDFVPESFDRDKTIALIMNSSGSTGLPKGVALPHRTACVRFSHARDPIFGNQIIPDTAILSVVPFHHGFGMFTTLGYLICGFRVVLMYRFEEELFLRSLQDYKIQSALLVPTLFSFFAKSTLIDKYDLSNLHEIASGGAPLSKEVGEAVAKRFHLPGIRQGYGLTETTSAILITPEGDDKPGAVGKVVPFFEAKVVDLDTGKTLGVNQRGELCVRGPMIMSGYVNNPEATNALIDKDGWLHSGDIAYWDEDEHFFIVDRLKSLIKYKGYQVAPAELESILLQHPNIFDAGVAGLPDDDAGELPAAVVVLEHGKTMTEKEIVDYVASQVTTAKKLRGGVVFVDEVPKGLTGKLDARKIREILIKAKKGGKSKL
In short: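 Purified P. pyralis luciferase, 10 nM final, with Km-level 10 uM D-luciferin and 10 uM ATP in 50 mM Tris acetate pH 7.5, 10 mM Mg acetate, 0.01% Tween-20, 0.05% BSA; 6-point qHTS titration about 60 µM downward; luminescence read.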
Note: nearly all actives have a fitted effect of over 55% in size.
Potency is the fitted concentration of half-maximal effect.
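Throughout, for activity change, negative = inhibition: plate controls were vehicle for no effect and reference inhibitor for full effect.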

SMILES | activity change, negative = inhibition | Potency
Cc1ccc(-n2ncc3c(Nc4cccc(C(=O)O)c4)ncnc32)cc1 | – | 0.953 µM (active)
Cc1cccc(NC(=O)CN2CCN(C(=O)C3CCN(C(=O)/C=C/c4ccccc4)CC3)CC2)c1C | -18.8% | –
O=C(Nc1ccc(OC(F)(F)F)cc1)c1cc2c(=O)n3ccccc3nc2s1 | 1.26% | –
CCc1ccc(NC(=O)CN2C(=O)CCSc3ccc(S(=O)(=O)N4CCCC4)cc32)cc1 | 2.18% | –
CCCCn1c(CNC(=O)C23CC4CC(CC(C4)C2)C3)nnc1SCC(=O)Nc1ccc(C)cc1 | -12.5% | –
CCCCCn1c(=O)[nH]c2cc(C(=O)Nc3ccc(F)cc3)ccc2c1=O | -1.87% | –
CCN(CC)S(=O)(=O)c1ccc(N2CCOCC2)c(NC(=O)C(C)Oc2ccc(F)cc2)c1 (configuration not stated) | 4.08% | –
CC(=O)c1ccc(NC(=O)C(C)N(C)CC(=O)Nc2ccccc2Cl)cc1 (configuration not stated) | -0.631% | –
COc1cc(OC)cc(-c2nc3nc(C)c(CCC(=O)Nc4ccccc4)c(C)n3n2)c1 | 1.43% | –
CC(C)Cn1c(N)c(C(=O)COC(=O)C2CCCN2C(=O)c2cccs2)c(=O)n(C)c1=O (configuration not stated) | 2.54% | –
COc1ccc(CNC(=O)Cn2nnc(-c3ccc(S(C)(=O)=O)cc3)n2)cc1 | -0.976% | –
Cc1nn(Cc2ccccc2)c(C)c1CNC(=O)c1ccc(F)c(S(=O)(=O)N2CCOCC2)c1 | 5.42% | –
Nc1ccc(-c2nnc(-c3ccc(-c4ccccc4)cc3)o2)cc1 | – | 2.69 µM (active)
COc1ccc(C2=NC3(CCCCC3)N(CC(=O)Nc3ccc(C(C)C)cc3)C2=O)cc1 | 3.81% | –
O=C(NNC(=O)c1cc2c(s1)CCCC2)c1ccccc1 | – | 26.9 µM (active)
COc1ccc(S(=O)(=O)N2CCOC23CCN(S(=O)(=O)c2ccc([N+](=O)[O-])cc2)CC3)cc1 | 6.4% | –
Cc1ccccc1CN1CCC(CNC(=O)c2cc3ccc4cccnc4c3[nH]2)CC1 | -4.76% | –
CCNC(=O)Cn1nc(C)n2c(cc3c(OC)cccc32)c1=O | -2.16% | –
Cc1ccc(Cl)cc1-n1ncc2c(N3CCC(C(N)=O)CC3)ncnc21 | -2.86% | –
COc1cc(NC(=O)CSc2nc3nc(C)c(Cc4ccc(C)cc4)c(C)n3n2)cc(OC)c1OC | -10.1% | –
O=C(NNC(=O)c1cccc(S(=O)(=O)Nc2ccc(Cl)cc2)c1)c1ccc(=O)[nH]c1 | -0.376% | –
CCOC(=O)c1cc(-c2ccccc2C)n(Cc2cc(C)no2)n1 | -3.14% | –
CCOC(=O)N1CCC(NC(=O)c2cnn3ccccc23)CC1 | -0.69% | –
CC1CCN(S(=O)(=O)c2ccc3c(ccn3CCC(=O)NCc3ccc(N(C)C)cc3)c2)CC1 | -2.72% | –
CC(C)(C)OC(=O)N1CCC(c2c(C(=O)Nc3ccc4c(c3)OCO4)cnn2-c2ccccc2)CC1 | -10.2% | –
c1csc(-c2cn3c(n2)SCC3)c1 | -22.6% | –
CSc1ccc(NC(=O)Cn2nnnc2-c2ccccc2F)cc1 | 1.67% | –
